Molecules are shown by their SMILES. Several values for one entry are separate records, joined by “and”; a condition that tells them apart may be missing. Equal values may be shown once. Results filed as inconclusive are left out. Some structures have more than one record in an assay (separate samples or runs), and their calls can disagree. Activity calls are given as the source filed them. Unless noted, the call rests on the fitted dose curve; in most records, active means well fitted curve in the direction sought with a large enough effect; inconclusive means small, poorly fitted or top-dose-only effect, or another doubt; inactive means no such curve, though single readings can be large; an effect the other way counts as inactive or inconclusive.

In PubChem BioAssay (NCATS) one finds cell viability, % of control (lower = more cytotoxic), viability (% of control) and Potency data, which are given here for nine compounds.

The nature of experiment [1]: High-throughput drug toxicity screening in the BPDCN cell line Gen2.2 (AID 1224824; call rule not given here;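 further: cells exposed to compounds for 48 h before reading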). As to conditions: Gen2.2 BPDCN cells; at 45.8 µM (top of the series) unless noted. Put shortly:
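Seed 500 exponentially growing Gen2.2 cells/well; add compounds by pin tool; incubate 48 h, 37 °C, 5% CO2; add CellTiter-Glo, 15 min RT; read luminescence. % activity vs DMSO (100%) and bortezomib (0%).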

Experiment [2] can be described thus: High-throughput drug toxicity screening in the BPDCN cell line Cal-1 (AID 1224825; call rule not given here). As to conditions: Cal-1 BPDCN cell viability, qHTS; at 45.8 µM (top of the series) unless noted. Put shortly: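 Exponentially growing Cal-1 cells, 500 per well in phenol red-free RPMI with 10% FBS, were exposed to compounds for 48 h at 37 °C, 5% CO2. Viability was read by CellTiter-Glo luminescence and normalised to DMSO (100%) and 9.2 uM bortezomib (0%).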
A general note: In qHTS, concentration-response curves come from the screen itself.

Experiment [3] can be described thus: qHTS assay for measurement of the activity of small molecule inhibitors on Zika virus induced Caspase-3 activity in human iPSC derived neural progenitor cells (hNPCs) (AID 1224857). Further: % of control where 0% means no effect; nearly all actives have a fitted effect of over 65% in size. Put shortly:
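Values are percent inhibition of virus-induced caspase-3/7 signal, scaled between uninfected cells and ZIKV-infected cells. Infection used 2 FFU/cell for 6 h after 1 h compound exposure.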

Experiment [4] can be described thus: qHTS assay for measurement of the activity of small molecule inhibitors on Zika virus induced Caspase-3 activity in human astrocytoma cells (AID 1224859).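 Further: plate controls were ZIKV-infected untreated cells for no effect and uninfected cells for full effect.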 A digest of the protocol:
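Compound added 1 h pre-infection; ZIKV 2 FFU/cell on SNB-19 cells, 6 h, 37 C/5% CO2. Caspase-Glo 3/7 luminescence; values as % inhibition of ZIKV-induced caspase activity.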

A short description of experiment [5]: qHTS Screen of the MIPE 4.0 Collection Against Ewings Sarcoma (RDES) (AID 1259252). Further: nearly all actives have a fitted effect of over 35% in size. Further: potency means the concentration at half of the fitted maximal effect. Put shortly:
(§1)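 Compound titrations go onto adherent log-phase cells 4 h after seeding, incubate 48 h at 37C, then CellTiter-Glo luminescence reports viability relative to DMSO and cell-free controls.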

Experiment [6] is described as follows: qHTS Screen of the MIPE 4.0 Collection Against Ewings Sarcoma (TC71) (AID 1259253). Further: nearly all actives have a fitted effect of over 40% in size. Further: potency means the concentration at half of the fitted maximal effect. Put shortly:
as §1

A short description of experiment [7]: qHTS Screen of the MIPE 4.0 Collection Against Ewings Sarcoma (EW8) (AID 1259255). Further: nearly all actives have a fitted effect of over 35% in size. Further: potency means the concentration at half of the fitted maximal effect.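 On viability: 100% = DMSO-treated cells and 0% = medium-only wells without cells.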 A digest of the protocol:
as §1

Experiment [8] in a line: qHTS Screen of the MIPE 4.0 Collection Against Ewings Sarcoma (TC32) (AID 1259256). Further: nearly all actives have a fitted effect of over 45% in size. Further: potency means the concentration at half of the fitted maximal effect. A digest of the protocol:
as §1

Experiment [9] can be described thus: P-glycoprotein substrates identified in KB-3-1 adenocarcinoma cell line, qHTS therapeutic library screen (AID 1346986). Further: nearly all actives have a fitted effect of over 60% in size.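 Further: potency means the concentration at half of the fitted maximal effect; potency is for cytotoxicity meaning loss of cell viability.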 A digest of the protocol:
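Resistance attributable to P-gp was assessed by comparing AC50 in KB-8-5-11 with parental KB-3-1 and by tariquidar reversal. Cells were exposed 72 h and viability read by CellTiter-Glo.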

A short description of experiment [10]: P-glycoprotein substrates identified in KB-8-5-11 adenocarcinoma cell line, qHTS therapeutic library screen (AID 1346987). Further: nearly all actives have a fitted effect of over 65% in size. Put shortly: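 Steps: plate 500 KB-8-5-11 cells/well in DMEM + 10% FCS (colchicine removed); pin compounds in dose-response; incubate 72 h, 37 degree C, 5% CO2; add CellTiter-Glo, 5 min; read luminescence.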

For `COc1cc2ncnc(Nc3cccc(Br)c3)c2cc1OC`, the cell viability, % of control (lower = more cytotoxic) in experiment [1] stood at 64%. For the same compound, the viability (% of control) in [2] came to 5.16%. Moreover, the Potency result in [3], in [4] and in experiment [10] was “inactive” throughout. In addition, the Potency in [5] was 0.132 µM (active); in experiment [6] it was 0.59 µM (active); in experiment [7], 1.48 µM (active); in [8], 0.833 µM (active); in experiment [9] it was “inactive and 18.4 µM (active)”.

Consider `Cn1cc(C=CC(=O)c2cccc(F)c2)cc1C=CC(=O)NO`, for which, in [1], the cell viability, % of control (lower = more cytotoxic) was 7.04%. Further, in [2], the viability (% of control) stood at 4.87%. The Potency result in [3], in experiment [4], in experiment [9] and in experiment [10] was “inactive” throughout. Besides, the Potency in [5] is 23.5 µM (active); in [6], 18.7 µM (active); in experiment [7], 16.6 µM (active); in experiment [8], 20.9 µM (active).

As for `COc1cc(O)c2c(c1)C1OC1C[C@H](O)[C@H](O)C(=O)C=CC[C@H](C)OC2=O` (stereo not given in full), in experiment [1], the cell viability, % of control (lower = more cytotoxic) stood at 3.33%. Further, in experiment [2], the viability (% of control) is 5.65%. The Potency entry in [3] and in [4] was “inactive” throughout. The Potency in experiment [5] is 16.6 µM (active); in experiment [6] it was 11.8 µM (active); in experiment [7] it was 7.43 µM (active); in [8], 7.43 µM (active).

`CN1[C@H]2CC(OC(=O)[C@@H](CO)c3ccccc3)C[C@H]1[C@H]1O[C@H]12` (stereo not given in full): the cell viability, % of control (lower = more cytotoxic) in experiment [1] was 189% [at 23.2 µM]. Besides, in experiment [2], the viability (% of control) is 107% [at 23.2 µM]. Besides, the Potency result in experiment [3], in experiment [4], in experiment [5], in [6] and in experiment [7] was “inactive” each time.

As to `CC(O)(C#Cc1ccc2c(c1)N(c1nc(N)ncc1Cl)CC2)c1nccs1` (stereo not given), the cell viability, % of control (lower = more cytotoxic) in experiment [1] was found to be 279%. In addition, the viability (% of control) in experiment [2] was 37.2%. Further, the Potency entry in [3] and in experiment [4] was “inactive” in each case. Besides, the Potency in experiment [5] was 16.6 µM (active); in experiment [6] it was 20.9 µM (active); in experiment [7], 20.9 µM (active); in experiment [8], 20.9 µM (active).

Regarding `CC(=CC(=O)Nc1ccccc1C(=O)O)c1ccc2ccccc2c1`, the cell viability, % of control (lower = more cytotoxic) in experiment [1] worked out at 115%. Further, the viability (% of control) in experiment [2] came to 77.7%. Also, the Potency entry in experiment [3] and in experiment [4] was “inactive” in each case. Also, the Potency in experiment [5] is 4.18 µM (active); in experiment [6], 13.2 µM (active); in [7], 10.5 µM (active); in [8], 9.35 µM (active).

In the case of `C=CC[C@@H]1C=C(C)C[C@H](C)C[C@H](OC)[C@H]2O[C@@](O)(C(=O)C(=O)N3CCCC[C@H]3C(=O)O[C@H](C(C)=C[C@@H]3CC[C@H](O)[C@H](OC)C3)[C@@H](C)[C@@H](O)CC1=O)[C@@H](C)C[C@@H]2OC`, the cell viability, % of control (lower = more cytotoxic) in experiment [1] was found to be 17.2%. Further, the viability (% of control) in experiment [2] came to 44.2%. For the same compound, the Potency entry in [3], in [4] and in [9] was “inactive” throughout. Further, the Potency is 2.64 µM (active) in experiment [5], 1.87 µM (active) in experiment [6], 1.66 µM (active) in [7] and 1.48 µM (active) in [8].

For `Cc1coc2c1C(=O)C(=O)c1c-2ccc2c(C)cccc12`, the cell viability, % of control (lower = more cytotoxic) in [1] is 45.1%. Besides, in experiment [2], the viability (% of control) amounted to 93.8%. Moreover, the Potency entry in [3], in experiment [4], in experiment [5], in experiment [7], in [8] and in experiment [9] was “inactive” in each case. Moreover, the Potency result in experiment [10] was “inactive”. Moreover, the Potency in experiment [6] was 11.8 µM (active).

With `CC(=O)N[C@@H]1[C@H](O[C@@H]2c3ccc(c(Cl)c3)Oc3cc4cc(c3O[C@H]3O[C@H](CO)[C@@H](O)[C@H](O)[C@H]3NC(=O)CCCCCCCC(C)C)Oc3ccc(cc3Cl)C[C@H]3NC(=O)[C@H](N)c5ccc(O)c(c5)Oc5cc(O)cc(c5)[C@H](NC3=O)C(=O)N[C@H]4C(=O)N[C@H]3C(=O)N[C@@H]2C(=O)N[C@@H](C(=O)O)c2cc(O)cc(O[C@H]4O[C@H](CO)[C@@H](O)[C@H](O)[C@H]4O)c2-c2cc3ccc2O)O[C@H](CO)[C@@H](O)[C@@H]1O`, the cell viability, % of control (lower = more cytotoxic) in experiment [1] turned out to be 82.7%. Further, the viability (% of control) in experiment [2] came out at 104%. In addition, the Potency entry in [3], in experiment [4], in [5], in experiment [6], in [7] and in experiment [8] was “inactive” in each case. For the same compound, the Potency result in experiment [9] and in [10] was “inactive” in each case.
